According to PubChem BioAssay AID1159580 (chemical genetic matrix, 2015):
Among all 5,500 compounds or so, about 2,000 (36%) were called active. Inconclusive results (about 18%) are left out. Rule as the data show it: active = normalized growth mostly below about 0.91 (no sharp cut-off); inconclusive = no clear call, values can overlap the other calls; inactive = mostly above about 0.92. This is one part of the list.

Test: chemical genetic growth profiling, strain panel (AID 1159580);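 also: tested at 20 µM; growth read once vehicle control cultures reached saturation at 30 °C; 1 = growth at the plate median or of vehicle wells; lower values mean less growth of the strain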
Conditions: growth OD
[1] = S. cerevisiae deletion strains, locus YAL013W, strain DEP1, active compounds read low
[2] = S. cerevisiae deletion strains, locus YBR229C, strain ROT2, active compounds read low
[3] = S. cerevisiae deletion strains, locus YDL101C, strain DUN1, active compounds read low
[4] = S. cerevisiae deletion strains, locus YDR150W, strain NUM1, active compounds read low
[5] = S. cerevisiae deletion strains, locus YEL061C, strain CIN8, active compounds read low
[6] = S. cerevisiae deletion strains, locus YGR078C, strain PAC10, active compounds read low
[7] = S. cerevisiae deletion strains, locus YHR030C, strain SLT2, active compounds read low
[8] = S. cerevisiae deletion strains, locus YHR087W, strain rtc3, active compounds read low
[9] = S. cerevisiae deletion strains, locus YJR043C, strain POL32, active compounds read low
[10] = S. cerevisiae deletion strains, locus YJR075W, strain HOC1, active compounds read low
[11] = S. cerevisiae deletion strains, locus YKL190W, strain CNB1, active compounds read low
[12] = S. cerevisiae deletion strains, locus YLR039C, strain RIC1, active compounds read low
[13] = S. cerevisiae deletion strains, locus YLR058C, strain SHM2 (second series), active compounds read low
[14] = S. cerevisiae deletion strains, locus YLR085C, strain ARP6, active compounds read low
[15] = S. cerevisiae deletion strains, locus YLR262C, strain YPT6, active compounds read low
[16] = S. cerevisiae deletion strains, locus YML094W, strain GIM5, active compounds read low
[17] = S. cerevisiae deletion strains, locus YMR219W, strain ESC1, active compounds read low
[18] = S. cerevisiae deletion strains, locus YMR263W, strain SAP30, active compounds read low
[19] = S. cerevisiae deletion strains, locus YMR307W, strain GAS1, active compounds read low
[20] = S. cerevisiae deletion strains, locus YNL153C, strain GIM3, active compounds read low
[21] = S. cerevisiae deletion strains, locus YNL298W, strain CLA4 (second series), active compounds read low
[22] = S. cerevisiae deletion strains, locus YNL322C, strain KRE1, active compounds read low
[23] = S. cerevisiae deletion strains, locus YNR030W, strain Alg12, active compounds read low
[24] = S. cerevisiae deletion strains, locus YPL055C, strain LGE1, active compounds read low
[25] = S. cerevisiae deletion strains, locus YPL241C, strain CIN2, active compounds read low
[26] = S. cerevisiae deletion strains, locus YPR135W, strain CTF4, active compounds read low

Measured: normalized growth

O=C(COC(=O)c1ccccc1Nc1ccccc1)c1ccc(Cl)cc1
inactive: [1] 0.978 | [2] 0.99 | S. cerevisiae deletion strains, locus YCL061C, strain MRC1, active compounds read low 0.993 | [3] 0.986 | [4] 0.9 | [5] 0.993 | [6] 0.982 | S. cerevisiae deletion strains, locus YGR229C, strain SMI1, active compounds read low 0.98 | [7] 1.01 | [8] 0.974 | S. cerevisiae deletion strains, locus YJL187C, strain SWE1, active compounds read low 0.997 | [9] 0.98 | [10] 1 | [11] 0.988 | [12] 0.944 | [13] 0.992 | [14] 1.02 | [15] 0.987 | [16] 0.956 | [17] 0.988 | [18] 0.927 | [19] 0.987 | [20] 0.993 | [21] 1 | [22] 0.966 | [23] 0.99 | S. cerevisiae deletion strains, locus YOL006C, strain TOP1, active compounds read low 0.964 | [24] 0.921 | [25] 0.9 | [26] 1.01 | S. cerevisiae strains, strain wild type, active compounds read low 0.985

O=C(COC(=O)c1ccccc1Nc1cccc(F)c1)c1ccccc1
inactive: [1] 0.98 | [2] 0.994 | [3] 1.01 | S. cerevisiae deletion strains, locus YDL134C, strain PPH21, active compounds read low 0.997 | [4] 1.01 | [5] 0.989 | [6] 0.982 | [7] 0.93 | [8] 1 | [9] 0.986 | [10] 1.03 | [11] 0.989 | [12] 1.01 | [13] 0.989 | [14] 0.916 | [15] 1.02 | [16] 0.996 | [17] 0.997 | [18] 0.997 | [19] 0.882 | S. cerevisiae deletion strains, locus YNL128W, strain TEP1, active compounds read low 0.987 | [20] 0.99 | [21] 0.97 | [22] 0.981 | [23] 0.978 | [24] 1.01 | [25] 0.96 | [26] 1.01
